Rab9 promoter act – qHTS Assay for Rab9 Promoter Activators; Huh7 Rab9 promoter-luciferase reporter, luminescence, 24 h; 320,000 compounds, 2.8% hits; Potency, µM (doses to about 9.22 µM), usual class: activators; AID 485297, 2010; note: nearly all actives have a fitted effect of over 60% in size
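Using Huh7 cells stably transfected with Rab9 promoter–luciferase, compounds were incubated 24 h at 37 °C, 5% CO2; luciferase luminescence was read 10 min after reagent addition.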
NPC1 promoter act – qHTS Assay for NPC1 Promoter Activators. Huh7 NPC1 promoter luciferase reporter, 24 h. Potency, µM (highest dose often 9.22 µM), actives largely listed as activators. 320,000 compounds, 2.4% hits. AID 485313, 2010; note: nearly all actives have a fitted effect of over 60% in size
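NPC1 promoter–luciferase Huh7 cells; 24 h compound; luminescence.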
ELG1 repair inh – qHTS screen for small molecules that inhibit ELG1-dependent DNA repair in human embryonic kidney (HEK293T) cells expressing luciferase-tagged ELG1; Potency, µM (series often up to 46.1 µM), usual class: inhibitors; HEK293T ELG1-luciferase reporter, luminescence, 16 h; DNA damage induced by 5-fluorouridine; 330,000 compounds, 2.3% hits; note: nearly all actives have a fitted effect of over 55% in size
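5-Fluorouridine DNA damage + compound/DMSO, 2,000 cells/well, 16 h, 37 °C/5% CO2. ONE-Glo, 30 min RT, luminescence. Readout = decrease in reporter signal.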
SMN2 splice enh – qHTS Assay for Enhancers of SMN2 Splice Variant Expression. HEK293 SMN2-luciferase splicing reporter, luminescence, 30-36 h. Potency, µM (titrated, usually from 46.1 µM), actives largely listed as activators. 210,000 compounds, 2.8% hits; note: nearly all actives have a fitted effect of over 55% in size
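HEK293 cells carry an SMN2 minigene-luciferase reporter in which exon 7 inclusion puts luciferase in frame. Cells were seeded at 2000 cells/well, attached for 10-12 hours, then exposed to compounds for 30-36 hours at 37C before ONE-Glo luminescence.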
FLuc modulator – qHTS profiling assay for firefly luciferase inhibitor/activator using purifed enzyme and Km concentrations of substrates (counterscreen for miR-21 project). Luciferin 4-monooxygenase (Photinus pyralis), P08659. purified FLuc, Km substrates, luminescence inhibition. Potency, µM (top dose mostly 57.5 µM), hits mostly inhibitors. 360,000 compounds, 6.9% hits. AID 588342, 2011; note: nearly all actives have a fitted effect of over 55% in size
Target sequence (P08659 whole entry, looked up): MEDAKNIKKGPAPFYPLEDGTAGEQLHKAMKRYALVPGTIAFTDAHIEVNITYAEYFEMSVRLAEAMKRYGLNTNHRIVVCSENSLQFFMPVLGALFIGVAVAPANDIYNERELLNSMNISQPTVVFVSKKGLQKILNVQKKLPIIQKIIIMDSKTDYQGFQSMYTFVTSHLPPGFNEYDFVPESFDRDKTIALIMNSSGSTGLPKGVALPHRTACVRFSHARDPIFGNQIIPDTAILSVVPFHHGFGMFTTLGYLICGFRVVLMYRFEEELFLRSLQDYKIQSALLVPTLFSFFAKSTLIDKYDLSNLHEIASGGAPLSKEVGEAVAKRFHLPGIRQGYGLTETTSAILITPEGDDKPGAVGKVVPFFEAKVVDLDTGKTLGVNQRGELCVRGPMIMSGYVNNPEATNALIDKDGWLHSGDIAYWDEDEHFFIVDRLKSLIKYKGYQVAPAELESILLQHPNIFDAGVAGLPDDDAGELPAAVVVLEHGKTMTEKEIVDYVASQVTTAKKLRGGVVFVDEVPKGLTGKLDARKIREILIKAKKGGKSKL
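Purified P. pyralis luciferase (10nM final) with 10uM D-luciferin and 10uM ATP (Km levels) in 50mM Tris acetate pH 7.5, 10mM Mg acetate, 0.01% Tween-20, 0.05% BSA; qHTS 6-point titration, ~60 µM downward; luminescence read.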
ELG1 genotoxic – qHTS screen for small molecules that induce genotoxicity in human embryonic kidney (HEK293T) cells expressing luciferase-tagged ELG1. 330,000 compounds, 1.3% hits. HEK293T ELG1-luciferase reporter, luminescence, 16 h. AID 504466, 2011. Potency, µM (highest dose often 46 µM), actives largely listed as activators; note: nearly all actives have a fitted effect of over 60% in size
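16 hr compound incubation (37 °C, 5% CO2) of HEK293T cells carrying luciferase-tagged ELG1; luciferase then measured by ONE-Glo luminescence after 30 min at RT.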
Of the large screens only hits and unclear results are named; the others gave an inactive call. Hits are enriched below; roughly 9.4% of the tested compounds scored in any of these assays. Calls come from the whole dose curve; as a rule, active = well fitted curve in the direction sought with a large enough effect; inconclusive = small, poorly fitted or top-dose-only effect, or another doubt; inactive = no such curve, though single readings can be large; an effect the other way counts as inactive or inconclusive.

O=C(CSc1nc2ccccc2c2nc(-c3ccccc3)nn12)Nc1ccc(F)cc1	none (no result: Rab9 promoter act, NPC1 promoter act, ELG1 repair inh, SMN2 splice enh, ELG1 genotoxic)
CCOC(=O)Cc1csc(NC(=O)COc2ccc(N(C)S(=O)(=O)c3ccc(C)cc3)cc2)n1	ELG1 repair inh 18µM
CSc1cccc(NC(=O)CC(c2cccs2)N2Cc3ccccc3C2=O)c1 (configuration not stated)	none (no result: Rab9 promoter act, NPC1 promoter act, ELG1 repair inh, SMN2 splice enh, ELG1 genotoxic)
CCS(=O)(=O)Nc1ccc(-c2cn3c(C)csc3n2)cc1	FLuc modulator 19µM (no result: Rab9 promoter act, NPC1 promoter act, ELG1 repair inh, SMN2 splice enh, ELG1 genotoxic)
CN(C)c1ccc(CNC(=O)c2cccn2-c2nnc(N3CCCCC3)s2)cc1	none (no result: Rab9 promoter act, NPC1 promoter act, ELG1 repair inh, SMN2 splice enh, ELG1 genotoxic)
COc1cccc(C(=O)OCC(=O)NCCC2=CCCCC2)c1	ELG1 repair inh inconclusive (no result: Rab9 promoter act, NPC1 promoter act, SMN2 splice enh, FLuc modulator)
COc1ccc(C)cc1NC(=O)C1CCN(S(=O)(=O)c2ccc3[nH]c(=O)oc3c2)CC1	none (no result: Rab9 promoter act, NPC1 promoter act, ELG1 repair inh, SMN2 splice enh, ELG1 genotoxic)
Cc1[nH]n(C(N)=S)c(=O)c1N=Nc1ccc(S(=O)(=O)N2CCCC2)cc1	ELG1 repair inh inconclusive, FLuc modulator 19µM
Cc1ccc(C(C)C)c(OCC(=O)Nc2ccc(S(=O)(=O)Nc3onc(C)c3C)cc2)c1	FLuc modulator inconclusive (no result: Rab9 promoter act, NPC1 promoter act, ELG1 repair inh, ELG1 genotoxic)
COC(=O)c1[nH]c2cccc(OC)c2c1NC(=O)CCN1CCN(c2cccc(Cl)c2)CC1	ELG1 repair inh 18.4µM
CCCOc1ccc(C(=O)Nc2ccc(CN3CCOCC3)cc2)cc1	FLuc modulator 13µM (no result: SMN2 splice enh)
COc1ccccc1-c1ccc(SCC(=O)NCCc2ccccc2)nn1	none
Cc1ccc(-n2ncc3c(NC(C)c4ccccc4)ncnc32)cc1 (configuration not stated)	FLuc modulator 6µM (no result: Rab9 promoter act, NPC1 promoter act, ELG1 repair inh, SMN2 splice enh, ELG1 genotoxic)
Cc1ccc(NC(=O)c2ccc(C#CC3(O)CCCCC3)cc2)cc1C	none
COc1ccc(C2CC(=O)c3c([nH]c(C(=O)OC4CCCCCC4)c3C)C2)cc1OC (configuration not stated)	none (no result: Rab9 promoter act, NPC1 promoter act, ELG1 repair inh, ELG1 genotoxic)
COc1ccc(C(=O)NCCOc2ccccc2Cl)c(OC)c1OC	Rab9 promoter act 3.2µM, NPC1 promoter act 4.5µM, ELG1 repair inh inconclusive, FLuc modulator 15µM, ELG1 genotoxic 15µM (no result: SMN2 splice enh)
COc1ccc(OCc2cc(C(=O)NC(C)c3csc(C)n3)no2)c(Cl)c1 (configuration not stated)	Rab9 promoter act 4.47µM, NPC1 promoter act inconclusive, ELG1 repair inh inconclusive, FLuc modulator 13.5µM (no result: SMN2 splice enh)
COc1ccc(CCNc2nc(-c3cccnc3)cs2)cc1OC	ELG1 repair inh inconclusive, FLuc modulator 12µM
COc1cccc(NC(=O)c2cc(-c3ccc(C)o3)nc3ccccc23)c1	FLuc modulator inconclusive (no result: SMN2 splice enh)
O=C(CSCc1ccccc1)Nc1ccc(F)c(F)c1	Rab9 promoter act inconclusive, ELG1 repair inh inconclusive, SMN2 splice enh inconclusive, FLuc modulator 17µM, ELG1 genotoxic inconclusive
Cc1ccc(S(=O)(=O)N2CC(O)C2)cc1	none (no result: SMN2 splice enh)
CC(C)c1nnc(NC(=O)c2ccc3c(c2)OCO3)s1	Rab9 promoter act 0.28µM, NPC1 promoter act 0.45µM, ELG1 repair inh inconclusive, SMN2 splice enh 1µM, FLuc modulator 1.3µM, ELG1 genotoxic inconclusive
CCC(=NCc1ccccc1)c1c(C(F)(F)F)[nH]n(-c2nc3ccccc3s2)c1=O	ELG1 repair inh inconclusive, FLuc modulator 12µM, ELG1 genotoxic inconclusive
Cc1ccc(-c2cc3nc(-c4ccccc4)cc(N4CCOCC4)n3n2)cc1	ELG1 repair inh inconclusive
Cc1nc(CS(=O)(=O)c2ccc(Cl)cc2)cc(Sc2ccc(Cl)cc2)n1	ELG1 repair inh 20.6µM
CC(C)COc1ccc(C(=O)Nc2ccc(SC(F)F)cc2)cc1	Rab9 promoter act inconclusive, NPC1 promoter act inconclusive, ELG1 repair inh inconclusive, SMN2 splice enh inconclusive, FLuc modulator inconclusive
COc1cc(Cl)c(C)cc1NC(=O)C1CCCN(c2ncnc3onc(-c4ccc(F)cc4)c23)C1 (configuration not stated)	none (no result: Rab9 promoter act, NPC1 promoter act, ELG1 repair inh, SMN2 splice enh, ELG1 genotoxic)
CSc1nsc(/C=C/Nc2ccc(C)cc2)c1C#N	SMN2 splice enh inconclusive, FLuc modulator 1.3µM (no result: Rab9 promoter act, NPC1 promoter act, ELG1 repair inh, ELG1 genotoxic)
Cc1ccc(/C=C/C(=O)Nc2nnc(SCc3ccc(C#N)cc3)s2)o1	ELG1 repair inh inconclusive

Assay outcomes deposited in PubChem by National Center for Advancing Translational Sciences (NCATS).
